According to PubChem BioAssay (NCI):
About 83,000 compounds went through this panel and 20% of them were active in at least one assay; those are over-represented in the sample as a whole.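 Treatment: one concentration, 48 hours, 96-well format. Scoring: percent growth, with anything below 10 considered active.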 Activity calls are given as the source filed them.

How the values were obtained:
Experiment in all cases: NCI-60 one-dose screen, 48 h (100 = growth as untreated, 0 = no growth, -100 = all killed)
Conditions in all cases: 10 µM
NCI-H23 lung = system: NCI-H23 lung
NCI-H226 lung = system: NCI-H226 lung
NCI-H460 lung = system: NCI-H460 lung
NCI-H522 lung = system: NCI-H522 lung
A549/ATCC NSCLC = system: A549/ATCC NSCLC
786-0 renal = system: 786-0 renal
COLO 205 colon = system: COLO 205 colon
DU-145 prostate = system: DU-145 prostate
K-562 leukemia = system: K-562 leukemia
MALME-3M melanoma = system: MALME-3M melanoma
MDA-MB-231 breast = system: MDA-MB-231 breast
RXF 393 renal = system: RXF 393 renal
SF-268 CNS = system: SF-268 CNS
SF-295 CNS = system: SF-295 CNS
SF-539 CNS = system: SF-539 CNS
M14 melanoma = system: M14 melanoma
UACC-257 melanoma = system: UACC-257 melanoma
HOP-92 NSCLC = system: HOP-92 NSCLC

Measured: growth

CCn1c2ccc(O)cc2c2c(C)c3c[n+](C)ccc3c(C)c21
active: NCI-H460 lung 7.28% | NCI-H522 lung -0.0478% | MALME-3M melanoma -20.4% | SF-268 CNS -10.1%
inactive: NCI-H23 lung 19.2% | NCI-H226 lung 26.1% | A549/ATCC NSCLC 37.5% | 786-0 renal 13.7% | COLO 205 colon 43.6% | DU-145 prostate 53.7% | K-562 leukemia 60% | MDA-MB-231 breast 71.7% | RXF 393 renal 57.1% | SF-295 CNS 13.6% | SF-539 CNS 12.1% | M14 melanoma 51.8%

CCOC(=O)N/N=C/c1ccc(OC)c(OC)c1
inactive: NCI-H23 lung 113% | NCI-H226 lung 97.9% | NCI-H460 lung 102% | A549/ATCC NSCLC 102% | 786-0 renal 104% | COLO 205 colon 117% | DU-145 prostate 118% | K-562 leukemia 99.9% | MALME-3M melanoma 132% | MDA-MB-231 breast 106% | RXF 393 renal 101% | SF-268 CNS 127% | SF-295 CNS 101% | SF-539 CNS 112% | UACC-257 melanoma 106% | M14 melanoma 113%

O=C(CCCCNC(=O)c1nc(-c2ccccc2)n(-c2ccccc2)n1)NO
inactive: NCI-H23 lung 87% | NCI-H226 lung 83.9% | NCI-H460 lung 78.1% | NCI-H522 lung 27.7% | A549/ATCC NSCLC 84.2% | 786-0 renal 92% | COLO 205 colon 84.9% | DU-145 prostate 98.6% | K-562 leukemia 81.7% | MALME-3M melanoma 23.5% | MDA-MB-231 breast 86.2% | RXF 393 renal 84.2% | SF-268 CNS 90.1% | SF-295 CNS 93.6% | SF-539 CNS 65.1% | M14 melanoma 66.8%

Cc1ccccc1N1C(=O)c2cc(S(N)(=O)=O)c(Cl)cc2NC1C (configuration not stated)
inactive: NCI-H23 lung 101% | NCI-H226 lung 112% | NCI-H460 lung 111% | A549/ATCC NSCLC 100% | 786-0 renal 99.6% | COLO 205 colon 118% | DU-145 prostate 111% | MALME-3M melanoma 103% | MDA-MB-231 breast 119% | RXF 393 renal 128% | SF-268 CNS 106% | SF-295 CNS 103% | SF-539 CNS 111% | UACC-257 melanoma 102% | M14 melanoma 111%

O=C1CC(=O)N(C(=O)c2nn(-c3ccc(Cl)cc3)cc2O)N1
inactive: NCI-H23 lung 39.3% | NCI-H226 lung 43.1% | NCI-H460 lung 27.4% | A549/ATCC NSCLC 44.5% | 786-0 renal 50.7% | DU-145 prostate 46.9% | MDA-MB-231 breast 62.3% | RXF 393 renal 53.3% | SF-268 CNS 43.3% | SF-539 CNS 39.7% | UACC-257 melanoma 66.1% | M14 melanoma 47.5%
active: NCI-H522 lung 5.35% | COLO 205 colon -13.4% | K-562 leukemia 5.55% | SF-295 CNS -7.1%

Cc1ccc(-n2c(C)nn3c(=O)c4c5c(sc4nc23)CN(C)CC5)cc1
inactive: NCI-H23 lung 97.4% | NCI-H226 lung 98.3% | NCI-H460 lung 109% | NCI-H522 lung 71.5% | 786-0 renal 86.3% | DU-145 prostate 99.8% | K-562 leukemia 100% | MALME-3M melanoma 93.7% | MDA-MB-231 breast 96.3% | RXF 393 renal 105% | SF-268 CNS 94.1% | SF-295 CNS 98.1% | SF-539 CNS 101% | M14 melanoma 95.8%

CS(=O)(=O)c1nccc(-c2c(-c3ccc(OCCc4ccccc4)cc3)nc3sccn23)n1
inactive: NCI-H23 lung 91.8% | NCI-H226 lung 44.8% | HOP-92 NSCLC 75.8% | NCI-H522 lung 94% | A549/ATCC NSCLC 101% | 786-0 renal 99.3% | COLO 205 colon 115% | DU-145 prostate 94% | K-562 leukemia 100% | MALME-3M melanoma 103% | MDA-MB-231 breast 85.2% | RXF 393 renal 92.5% | SF-268 CNS 104% | SF-295 CNS 108% | SF-539 CNS 85.5% | UACC-257 melanoma 103% | M14 melanoma 94.6%

CN(C)c1ncnc2c1nnn2C1OC(CO)C(O)C1O (configuration not stated)
inactive: NCI-H226 lung 39.9% | HOP-92 NSCLC 19.6% | A549/ATCC NSCLC 36.3% | 786-0 renal 17.2% | DU-145 prostate 15.9% | MDA-MB-231 breast 36.5% | SF-268 CNS 24.9% | UACC-257 melanoma 11.8%
active: NCI-H23 lung 4.79% | NCI-H522 lung -25.2% | COLO 205 colon -80.9% | MALME-3M melanoma -10.4% | RXF 393 renal -2.59% | SF-295 CNS 6.4% | SF-539 CNS -2.72% | M14 melanoma -13.2%

CC1=CC2C(C(O)CC3(C)C2CC(C)C32OCOC23COCO3)C2(C)C/C(=C/O)C(=O)C=C12 (configuration not stated)
active: NCI-H23 lung -0.378% | COLO 205 colon -14.4% | K-562 leukemia 2.43%
inactive: NCI-H226 lung 78.4% | HOP-92 NSCLC 94.1% | A549/ATCC NSCLC 41.8% | 786-0 renal 58.8% | DU-145 prostate 44.1% | MALME-3M melanoma 15.5% | MDA-MB-231 breast 18% | RXF 393 renal 26.1% | SF-268 CNS 24.8% | SF-295 CNS 79.5% | SF-539 CNS 41.5% | UACC-257 melanoma 78.2% | M14 melanoma 18.7%
